Reference: PubChem BioAssay
Values without a mark were called inactive. The rule behind the calls is not given here.

What follows are compounds tested against Pantothenate synthetase (Mycobacterium tuberculosis (strain ATCC 25618 / H37Rv)) (UniProt P9WIL5) (assay: Recombinant Mtb pantothenate synthetase (PanC) inhibitors, coupled enzyme, confirmatory (AID 375;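 note: 0% = full reaction with vehicle and 100% = no enzyme background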)). Details: coupled enzyme assay; at 10 µM, active compounds read high.
Chain of Pantothenate synthetase (Mycobacterium tuberculosis (strain ATCC 25618 / H37Rv)) (P9WIL5 whole entry, looked up): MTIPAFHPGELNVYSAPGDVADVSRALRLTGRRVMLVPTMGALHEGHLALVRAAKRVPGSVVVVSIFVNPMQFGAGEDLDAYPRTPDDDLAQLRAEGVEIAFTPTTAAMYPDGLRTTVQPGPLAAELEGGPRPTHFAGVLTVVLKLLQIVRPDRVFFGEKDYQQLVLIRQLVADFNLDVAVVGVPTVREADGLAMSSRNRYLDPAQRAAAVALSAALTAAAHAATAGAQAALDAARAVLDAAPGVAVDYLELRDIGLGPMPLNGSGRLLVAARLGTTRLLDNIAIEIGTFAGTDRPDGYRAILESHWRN

SMILES | inhibition [%]
CN(C)CCC(c1ccc(Br)cc1)c1ccccn1 (centres undefined) | 0
OC1C[N+]2(CCCCC2)C1 | 0
CCOC(=O)c1cnc(-n2nc(C)cc2C)nc1Nc1cccc(C(C)=O)c1 | 0
Cc1ccc(NC(=O)C2CCCN(S(=O)(=O)c3cnc[nH]3)C2)c(Br)c1 (centres undefined) | 0
CCN1CCN(S(=O)(=O)Cc2ccccc2)CC1 | 0
CC(C)NC(=O)c1ccccc1NC(=O)CCS(=O)(=O)Cc1ccccc1 | 2
CCOC(=O)C1CCCN(S(=O)(=O)c2cccs2)C1 (centres undefined) | 6
Cc1ccc(-c2cc(C(F)F)n3ncc(C(=O)N4CCN(c5ccccn5)CC4)c3n2)cc1 | 6
CCC(OC(=O)c1cccs1)C(=O)NCc1ccco1 (centres undefined) | 0
CCOC(=O)N1CCC2(O)CCCCC2C1c1ccc(F)cc1 (centres undefined) | 1
O=C(O)c1ccc(-c2ccc(O)c(F)c2)cc1 | 1
Cc1ccc(-c2cc(C(F)F)nc(N3CCC(C)CC3)n2)cc1 | 6
CCOC(=O)[C@H](CCc1ccccc1)N[C@@H](C)C(=O)N1CCC[C@H]1C(=O)O | 0
CCCCOc1ccc(N(CC(=O)NC2CCCC2)C(=O)CCC(=O)Nc2ccccn2)cc1 | 0
CCn1c(SCC(=O)NCCc2ccc(Cl)cc2)nnc1-c1cccs1 | 1
O=C(Nc1ccc2nc(-c3cccs3)[nH]c2c1)c1ccco1 | 0
Cc1cc(NC(=O)CSc2nc3c(c(-c4cccnc4)c2C#N)CCC3)no1 | 0
CN(C)c1cccc(C(=O)OCC(=O)NCc2ccco2)c1 | 0
O=C(NC1CCCCC1)C1CC(O)CN1C(=O)OCc1ccccc1 (centres undefined) | 0
CCS(=O)(=O)c1ccc(S(=O)(=O)CC)s1 | 0

SMILES | inhibition [%]
CCc1nnc(NC(=O)CSc2nnc(CSc3nc(C)cc(C)n3)n2CC)s1 | 1
CCOC(=O)C1CCN(S(=O)(=O)c2cccc(-c3csc(C)n3)c2)CC1 | 0
COc1cc(SC)ccc1C(=O)Nc1ccccc1C#N | 0
CC(C)CCNC(=O)NC(=O)CSc1nnc(-c2ccccc2Br)o1 | 1
O=C(NCc1cccs1)c1cc2c(s1)CS(=O)(=O)C2 | 1
CC(=O)OCC(=O)[C@@]1(OC(C)=O)[C@@H](C)C[C@H]2[C@@H]3C[C@H](F)C4=CC(=O)C=C[C@]4(C)[C@@]3(F)[C@@H](O)C[C@@]21C | 0
CCOC(=O)c1ccc(NC(=O)CC2SC(=NC)N(C)C2=O)cc1 (centres undefined) | 2
COc1cc(OC)c(C(=O)Nc2ncn[nH]2)cc1OC | 0
CCCN(C(=O)CSc1nnc(-c2ccoc2C)n1N)C1CCS(=O)(=O)C1 (centres undefined) | 0
O=C1CC(N2CCOCC2)C(=O)N1c1ccccc1Cl (centres undefined) | 1
Cc1c(C)n(C(=O)CN2CCN(c3ccccn3)CC2)c2ccccc12 | 0
Cc1ccccc1S(=O)(=O)Cc1ccc(C(=O)NCc2cccnc2)o1 | 0
CCOC(=O)c1ccc(S(=O)(=O)NC2CCCCCCC2)n1C | 0
Clc1ccc(-n2ncc3c(NCCCn4ccnc4)ncnc32)cc1 | 0
CCCC(=O)Nc1nnc(Sc2ccc(N(C)C)cc2)s1 | 0
COc1ccc(OCCC(=O)NCc2ccccc2)cc1 | 0
O=S(CC(O)COCc1ccc(Cl)cc1)c1ccccn1 (centres undefined) | 0
C1CCC2=NCCCN2CC1 | 7
CCCCCC(=O)N1CC2(C)CN(C(=O)CCCCC)CC(C)(C1)C2=O | 0
